In PubChem BioAssay (Tox21):
Inconclusive results are not listed. Entries that show only a call come without a potency. Activity calls are given as the source filed them. Unless noted, calls come from the whole dose curve; as a rule, active = well fitted curve in the direction sought with a large enough effect in the repeat runs; inconclusive = weak or mixed curves; inactive = no such curve, though single readings can be large; an effect the other way counts as inactive or inconclusive.

Assays:
[1] = qHTS assay to identify small molecule antagonists of the estrogen related receptor (ERR) signaling pathway from Tox21 library - cell viability counter screen (AID 1224834); note: nearly all actives have a fitted effect of over 30% in size; note: potency is the fitted concentration of half-maximal effect
Outline: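 CellTiter-Fluor fluorescence measured; ERR cells; 17.5 h compound incubation at 37 C; 30 min reagent step.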

[2] = target: Luciferin 4-monooxygenase (Photinus pyralis) (UniProt P08659); assay: qHTS assay to identify small molecule inhibitors of firefly luciferase (AID 1224835); note: nearly all actives have a fitted effect of over 25% in size; note: potency is the fitted concentration of half-maximal effect
Outline: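 Inhibition of purified Photinus luciferase is measured by luminescence. Substrate levels (D-luciferin, ATP) sit at their KM values. Each compound is tested in a concentration series.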

[3] = qHTS assay to identify small molecule agonists of the constitutive androstane receptor (CAR) signaling pathway - cell viability counter screen (AID 1224836); note: nearly all actives have a fitted effect of over 45% in size; note: potency is the fitted concentration of half-maximal effect
Outline: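 Cells were seeded and incubated 4 hrs. Compounds were added across 15 concentrations together with PK11195 at 0.75 uM final. Plates were incubated 23 hrs at 37 C. CellTiter-Fluor was added and fluorescence measured.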

[4] = qHTS assay to identify small molecule antagonists of the constitutive androstane receptor (CAR) signaling pathway - cell viability counter screen (AID 1224837); note: nearly all actives have a fitted effect of over 45% in size; note: potency is the fitted concentration of half-maximal effect
Outline: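 Using CellTiter-Fluor, viability is scored in HepG2 cells stably carrying hCAR and a 2.2kb CYP2B6 reporter after 23 hr compound exposure across 15 concentrations, with CITCO present at 50 nM.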

[5] = target: Nuclear receptor subfamily 1 group I member 3 (Homo sapiens) (UniProt Q14994); assay: qHTS assay to identify small molecule antagonists of the constitutive androstane receptor (CAR) signaling pathway (AID 1224838);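 note: HepG2 cells stably expressing hCAR with CYP2B6 luciferase reporter stimulated by CITCO; nearly all actives have a fitted effect of over 40% in size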; note: potency is the fitted concentration of half-maximal effect
Outline: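 Reporter luminescence was quantified after 24 h exposure of hCAR/CYP2B6-2.2kb double-stable HepG2 cells to compounds at 15 concentrations in the presence of 50 nM CITCO final.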

[6] = target: Nuclear receptor subfamily 1 group I member 3 (Homo sapiens) (UniProt Q14994); assay: qHTS assay to identify small molecule agonists of the constitutive androstane receptor (CAR) signaling pathway (AID 1224839); note: nearly all actives have a fitted effect of over 15% in size; note: potency is the fitted concentration of half-maximal effect
Outline: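 Cells were plated and incubated 4 hrs, then dosed with compounds at 15 concentrations. PK11195 was added to 0.75 uM final. After 24 hrs at 37 C, luciferase luminescence was measured.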

[7] = qHTS assay to identify small molecule antagonists of the estrogen related receptor signaling pathway with the pleiotropic PPARgamma coactivator (PGC) from Tox21 10K library - cell viability counter screen (AID 1224840; active = well fitted cell-killing curve with a large enough effect in the repeat runs, not every such curve was filed as active; note: nearly all actives have a fitted effect of over 40% in size; note: potency is the fitted concentration of half-maximal effect)
Outline: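 Here the PGC/ERR cells serve as a cytotoxicity control: they are exposed to compounds for 17.5 hours at 37 C, and live-cell signal is quantified using CellTiter-Fluor fluorescence.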

[8] = qHTS assay to identify small molecule antagonists of the estrogen related receptor signaling pathway with the pleiotropic PPARgamma coactivator (PGC) from Tox21 10K library (AID 1224841; call rule not given here; note: actives are mostly falling curves and most rising ones were filed inactive; nearly all actives have a fitted effect of over 50% in size; note: potency is the fitted concentration of half-maximal effect)
Outline: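 Each well held 2,000 PGC/ERR cells, pre-incubated six hours (37 C, 5% CO2). Test substances in DMSO were added by pin tool and left for 18 h at 37 C before luciferase detection by One-Glo.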

[9] = qHTS assay to identify small molecule agonists of the estrogen related receptor signaling pathway with the pleiotropic PPARgamma coactivator (PGC) from Tox21 10K library (AID 1224842); note: nearly all actives have a fitted effect of over 15% in size
Outline: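 Luminescence from One-Glo (30 min, room temperature) measured after PGC/ERR cells had 18 h at 37 C with pinned compound (23 nL in DMSO). Cells had been seeded at 2,000 per well and pre-incubated 6 h.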

[10] = target: Thyrotropin receptor (Homo sapiens) (UniProt P16473); assay: qHTS assay to identify small molecule agonists of the thyroid stimulating hormone receptor (TSHR) signaling pathway (AID 1224843; calls by dose curve; note: nearly all actives have a fitted effect of over 45% in size; note: potency is the fitted concentration of half-maximal effect)
Outline: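 Screening of the Tox21 10K collection used HEK293 cells engineered with TSHR at 800 cells per well. After a 30-min room-temperature compound exposure, HTRF cAMP reagents were added and fluorescence recorded 1 h later.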

Thyrotropin receptor (Homo sapiens), sequence (P16473 whole entry, looked up): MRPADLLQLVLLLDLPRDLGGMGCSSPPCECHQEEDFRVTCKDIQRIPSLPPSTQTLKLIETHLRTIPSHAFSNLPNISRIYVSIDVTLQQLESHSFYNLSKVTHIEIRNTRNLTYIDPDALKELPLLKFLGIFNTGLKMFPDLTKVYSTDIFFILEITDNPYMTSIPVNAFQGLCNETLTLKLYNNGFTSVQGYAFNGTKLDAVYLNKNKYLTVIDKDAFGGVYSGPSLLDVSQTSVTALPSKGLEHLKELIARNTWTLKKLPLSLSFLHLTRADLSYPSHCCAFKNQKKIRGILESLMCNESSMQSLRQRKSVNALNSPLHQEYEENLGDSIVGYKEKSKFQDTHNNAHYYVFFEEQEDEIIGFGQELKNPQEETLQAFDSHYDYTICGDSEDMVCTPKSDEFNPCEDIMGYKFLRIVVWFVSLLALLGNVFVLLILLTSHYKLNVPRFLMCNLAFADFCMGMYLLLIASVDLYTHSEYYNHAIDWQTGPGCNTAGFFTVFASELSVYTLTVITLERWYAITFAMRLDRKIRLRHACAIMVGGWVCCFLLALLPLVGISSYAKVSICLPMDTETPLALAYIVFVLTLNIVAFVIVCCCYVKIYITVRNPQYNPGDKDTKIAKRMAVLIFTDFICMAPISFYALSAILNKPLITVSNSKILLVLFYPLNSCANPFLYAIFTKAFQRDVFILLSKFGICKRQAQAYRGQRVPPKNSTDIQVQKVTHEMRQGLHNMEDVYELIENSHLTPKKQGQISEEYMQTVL
Nuclear receptor subfamily 1 group I member 3 (Homo sapiens), sequence (Q14994 whole entry, looked up): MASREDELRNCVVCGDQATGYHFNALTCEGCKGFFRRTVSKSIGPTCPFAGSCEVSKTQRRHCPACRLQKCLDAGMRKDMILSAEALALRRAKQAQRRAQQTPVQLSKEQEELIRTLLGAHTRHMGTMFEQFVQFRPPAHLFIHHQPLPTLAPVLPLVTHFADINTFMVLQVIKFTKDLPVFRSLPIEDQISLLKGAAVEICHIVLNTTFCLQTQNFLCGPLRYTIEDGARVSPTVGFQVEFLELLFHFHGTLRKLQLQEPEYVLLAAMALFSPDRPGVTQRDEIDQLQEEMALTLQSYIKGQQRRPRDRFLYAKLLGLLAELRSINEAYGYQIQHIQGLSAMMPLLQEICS
Luciferin 4-monooxygenase (Photinus pyralis), sequence (P08659 whole entry, looked up): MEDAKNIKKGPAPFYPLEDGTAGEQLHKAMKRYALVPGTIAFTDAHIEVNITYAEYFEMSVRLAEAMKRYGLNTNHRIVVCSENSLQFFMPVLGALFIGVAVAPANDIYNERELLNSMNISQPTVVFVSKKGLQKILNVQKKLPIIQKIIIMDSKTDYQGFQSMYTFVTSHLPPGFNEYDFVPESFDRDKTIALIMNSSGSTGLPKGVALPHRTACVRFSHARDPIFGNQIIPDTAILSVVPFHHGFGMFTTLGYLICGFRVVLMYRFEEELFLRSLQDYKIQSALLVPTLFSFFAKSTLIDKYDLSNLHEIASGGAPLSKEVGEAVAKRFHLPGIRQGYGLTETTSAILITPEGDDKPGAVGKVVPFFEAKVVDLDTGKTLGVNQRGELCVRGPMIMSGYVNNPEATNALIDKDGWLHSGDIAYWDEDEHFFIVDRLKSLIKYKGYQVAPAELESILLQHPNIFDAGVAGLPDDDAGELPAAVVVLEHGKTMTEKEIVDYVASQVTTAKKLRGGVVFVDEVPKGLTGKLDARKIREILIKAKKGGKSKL

Row | Structure (SMILES) | Potency [1] | Potency [2] | Potency [3] | Potency [4] | Potency [5] | Potency [6] | Potency [7] | Potency [8] | outcome [9] | Potency [10]
1 | CC(Cl)(Cl)[N+](=O)[O-] | inactive | inactive | inactive | inactive | inactive | inactive | inactive | inactive | inactive | inactive
2 | CCOP(=S)(OCC)SCSc1ccc(Cl)cc1 | inactive | inactive | inactive | inactive | inactive | 27.3 µM (active) | inactive |  |  | 
3 | ClCC(Cl)(Cl)Cl | inactive | inactive | inactive | inactive | inactive | inactive | inactive |  |  | 
4 | ClCCOCOCCCl | inactive | inactive | inactive | inactive | inactive | inactive | inactive | inactive | inactive | inactive
5 | C[C@@H]1CN(C2CCC(C#N)(c3ccc(F)cc3)CC2)CC[C@]1(C(=O)O)c1ccccc1 (stereo partly specified) | inactive | inactive | inactive | inactive | inactive | inactive | inactive | inactive | inactive | inactive
6 | ClC(Br)Br | inactive | inactive | inactive | inactive | inactive | inactive | inactive | inactive | inactive | inactive
7 | COc1cc(OC)nc(Oc2cccc(Oc3nc(OC)cc(OC)n3)c2C(=O)O)n1 | inactive | inactive | inactive | inactive | inactive | inactive | inactive |  |  | 
8 | CNC(=O)Oc1ccccc1C1OCCO1 | inactive | inactive | inactive | inactive | inactive | inactive | inactive | inactive | inactive | 
9 | O=NN1CCN(N=O)CC1 | inactive | inactive | inactive | inactive | inactive | inactive | inactive | inactive | inactive | inactive
10 | CC(=O)C(Cl)Cl | inactive | inactive | inactive | inactive | inactive | inactive | inactive | inactive | inactive | inactive
11 | COc1cc(OC)nc(NC(=O)NS(=O)(=O)c2ncccc2OCC(F)(F)F)n1 | inactive | inactive | inactive | inactive | inactive | inactive | inactive | inactive | inactive | inactive
12 | COc1cc2c(cc1OC)[C@@]13CCN4CC5=CCO[C@H]6CC(=O)N2[C@H]1[C@H]6[C@H]5C[C@H]43 | inactive | inactive | inactive | inactive | inactive | inactive | inactive |  |  | 
13 | CCCSP(=S)(OCC)Oc1ccc(Cl)cc1Cl (stereo unspecified) | inactive | inactive | inactive | inactive | inactive | 27.3 µM (active) | inactive | inactive | inactive | inactive
14 | CC(C)(C)C(=O)C(Oc1ccc(Cl)cc1)n1cncn1 (stereo unspecified) | inactive | inactive | inactive | inactive | inactive | inactive |  |  |  | 
15 | COCC(=O)N(c1c(C)cccc1C)N1CCOC1=O | inactive | inactive | inactive | inactive | inactive | inactive | inactive | inactive | inactive | 
16 | CCS(=O)(=O)CCSP(=O)(OC)OC | inactive | inactive | inactive | inactive | inactive | inactive | inactive | inactive | inactive | inactive
17 | ClC(Cl)C(Cl)Cl | inactive | inactive | inactive | inactive | inactive | inactive | inactive |  |  | 
18 | CS(=O)(=O)c1cc(C(F)(F)F)ccc1C(=O)c1cnoc1C1CC1 | inactive | inactive | inactive | inactive | inactive | inactive | inactive | inactive | inactive | inactive
19 | CCCCC(=O)Cl | inactive | inactive | inactive | inactive | inactive | inactive | inactive | inactive | inactive | inactive
20 | COC(=O)C(C)Oc1ccc(Oc2ccc(Cl)cc2Cl)cc1 (stereo unspecified) | inactive | inactive | inactive | inactive | inactive | inactive | inactive | inactive | inactive | 
21 | CCOC(=O)/C=C(C)/C=C/C[C@@H](C)CCCC(C)C | inactive | inactive | inactive | inactive | inactive | inactive |  |  |  | 
22 | COc1cccc2c1cc([N+](=O)[O-])c1c(C(=O)O)cc3c(c12)OCO3 | 30.6 µM (active) | 71 µM (active) | 27.3 µM (active) | 27.3 µM (active) | 12.2 µM (active) | inactive | 30.6 µM (active) | inactive | inactive | inactive
23 | CN(C)CCc1ccc(O)cc1 | inactive | inactive | inactive | inactive | inactive | inactive | inactive | inactive | inactive | inactive
24 | CC1(C)C(=O)NC(=O)NC1=O | inactive | inactive | inactive | inactive | inactive | inactive | inactive | inactive | inactive | inactive

Row | Structure (SMILES) | Potency [1] | Potency [2] | Potency [3] | Potency [4] | Potency [5] | Potency [6] | Potency [7] | Potency [8] | outcome [9] | Potency [10]
25 | CCS(=O)(=O)C(C)(C)S(=O)(=O)CC | inactive | inactive | inactive | inactive | inactive | inactive | inactive | inactive | inactive | inactive
26 | CNNC | inactive | inactive | inactive | inactive | inactive | inactive | inactive | inactive | inactive | 
27 | Cc1cc(C)c(C(=O)P(=O)(C(=O)c2c(C)cc(C)cc2C)c2ccccc2)c(C)c1 | inactive | inactive | inactive | inactive | inactive | inactive | inactive | inactive | inactive | inactive
28 | C[C@]12CC[C@H]3[C@@H](CCC4=CC(=O)CC[C@@]43C)[C@@H]1CC[C@@H]2C(=O)O | inactive | inactive | inactive | inactive | inactive | inactive | inactive | inactive | inactive | inactive
29 | CN(N=O)C(N)=O | inactive | inactive | inactive | inactive | inactive | inactive | inactive |  |  | 
30 | CCCCOC(=O)c1ccccc1N | inactive | 40.1 µM (active) | inactive | inactive |  |  |  |  |  | 
31 | CCC(C)n1c(=O)[nH]c(C)c(Br)c1=O (stereo unspecified) | inactive | inactive | inactive | inactive | inactive | inactive | inactive | inactive | inactive | inactive
32 | Cc1ccccc1CO[C@@H]1C[C@@]2(C(C)C)CC[C@]1(C)O2 | inactive | inactive | inactive | inactive | inactive | inactive | inactive |  |  | 
33 | CCOP(=S)(OCC)SCSP(=S)(OCC)OCC | inactive | inactive | inactive | inactive | inactive | 27.3 µM (active) | inactive |  |  | 
34 | CC(Oc1ccc(Oc2ncc(C(F)(F)F)cc2Cl)cc1)C(=O)O (stereo unspecified) | inactive | inactive | inactive | inactive | inactive | inactive | inactive | 27.3 µM (active) | inactive | inactive
35 | Cc1nnc2n1-c1sc(CCC(=O)N3CCOCC3)cc1C(c1ccccc1Cl)=NC2 | inactive | inactive | inactive | inactive | inactive | inactive | inactive | inactive | inactive | inactive
36 | O=CNC(N1CCN(C(NC=O)C(Cl)(Cl)Cl)CC1)C(Cl)(Cl)Cl (stereo unspecified) | inactive | inactive | inactive | inactive | inactive | inactive | inactive | inactive | inactive | inactive
37 | CCC#N | inactive | inactive | inactive | inactive | inactive | inactive | inactive | inactive | inactive | inactive
38 | c1coc(-c2nc3ccccc3[nH]2)c1 | inactive | 28.3 µM (active) | inactive | inactive | inactive | 7.7 µM (active) | inactive |  |  | inactive
39 | COc1cc(OC)nc(NC(=O)NS(=O)(=O)c2ncccc2C(=O)N(C)C)n1 | inactive | inactive | inactive | inactive | inactive | inactive | inactive |  |  | inactive
40 | Nc1cc2c3c(c1)C(c1ccccc1)=N[C@@H](NC(=O)c1cccnc1)C(=O)N3CC2 | inactive | inactive | inactive | inactive | inactive | inactive | inactive |  |  | inactive
41 | CN1CCC(N(Cc2ccccc2)c2ccccc2)CC1 | inactive | inactive | inactive | inactive | inactive | inactive | inactive |  |  | 13.3 µM (active)
42 | COC(=O)c1ccccc1S(=O)(=O)NC(=O)Nc1nc(C)cc(C)n1 | inactive | inactive | inactive | inactive | inactive | inactive | inactive |  |  | inactive
43 | CCN(CC)c1nc(C)cc(OP(=S)(OC)OC)n1 | inactive | inactive | inactive | inactive | inactive | 48.6 µM (active) | inactive |  |  | inactive
44 | CC(=O)[C@H]1CC[C@H]2[C@@H]3CC[C@H]4C[C@H](O)CC[C@]4(C)[C@H]3C(=O)C[C@]12C | inactive | inactive | inactive | inactive | inactive | inactive | inactive |  | inactive | 
45 | C(CCOCC1CO1)COCC1CO1 (stereo unspecified) | inactive | inactive | inactive | inactive | inactive | inactive | inactive |  |  | inactive
46 | Cc1nc(N)nc(N)n1 | inactive | inactive | inactive | inactive | inactive | inactive | inactive |  |  | inactive
47 | N#Cc1c(Cl)cccc1Cl | inactive | inactive | inactive | inactive | inactive | inactive |  | inactive | inactive | 
48 | O=C(Cc1ccccc1)OCc1ccccc1 | inactive | 20.2 µM (active) | inactive | inactive | inactive | inactive | inactive |  |  | inactive
